Experimental data reported in ChEMBL document CHEMBL3433997, “St. Jude Leishmania screening dataset” (2016).

Target: Solute carrier family 2, facilitated glucose transporter member 1 (Homo sapiens) (UniProt P11166)
Test: ST_JUDE_LEISH: Cytotoxicity at 2uM final concentration against transgenic Leishmania Mexicana promastigotes LmGLUT1 that are glucose transport deficient and complemented with the human glucose transporter GLUT1. Activity is measured by DNA content using SYBR green in vitro
Type: functional

Chain of Solute carrier family 2, facilitated glucose transporter member 1 (Homo sapiens) (P11166 whole entry): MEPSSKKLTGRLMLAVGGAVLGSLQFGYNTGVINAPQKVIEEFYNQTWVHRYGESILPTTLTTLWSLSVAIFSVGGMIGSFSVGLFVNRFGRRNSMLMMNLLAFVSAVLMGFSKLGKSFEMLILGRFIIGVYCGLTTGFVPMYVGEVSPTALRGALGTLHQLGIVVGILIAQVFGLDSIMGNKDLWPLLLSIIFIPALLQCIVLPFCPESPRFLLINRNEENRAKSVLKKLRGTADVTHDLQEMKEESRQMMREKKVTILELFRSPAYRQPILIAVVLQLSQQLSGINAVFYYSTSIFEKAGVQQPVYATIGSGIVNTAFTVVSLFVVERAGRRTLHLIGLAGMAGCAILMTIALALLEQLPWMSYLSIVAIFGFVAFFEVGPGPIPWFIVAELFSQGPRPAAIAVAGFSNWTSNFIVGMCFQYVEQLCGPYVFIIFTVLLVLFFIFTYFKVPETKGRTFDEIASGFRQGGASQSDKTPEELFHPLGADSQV

SMILES	inhibition [%]
CCOc1ccc(C2CCN(CCCCNC(=O)c3ccc(NC(=O)c4ccc(Cl)cc4)cc3)CC2)c(CC)c1	0.2
COc1cc2nc(NCCC(C)C)n3nc(-c4ccccc4)nc3c2cc1OC	-1.19
c1ccc(Nc2nc(-c3ccccn3)cs2)nc1	-0.62
Oc1cccc(Nc2nc(NCc3ccco3)c3ccccc3n2)c1	19.6
CCCCNC(=O)[C@H](CC1CCCCC1)NC(=O)c1ccc(O)c(-c2ccc(Cl)c(Cl)c2)c1	-0.2
O=C(NC1CCN(Cc2ccccc2)CC1)c1ccc(-c2nc3cc(Cl)c(Cl)cc3[nH]2)c(F)c1	10.3
CON=Cc1ccn(-c2ccc(O)c3c2C[C@H]2C[C@H]4[C@H](N(C)C)C(O)=C(C(N)=O)C(=O)[C@@]4(O)C(O)=C2C3=O)c1	5.15
COc1ccc(-c2cnc3ccc(NCc4ccc(S(N)(=O)=O)cc4)nn23)cc1	3.11
CN1CCCN(Cc2cccc(-c3cccc(NC(=O)c4cccc(Cl)c4)c3)c2)CC1	13.4
Cc1ccc(-c2nnc(Nc3ccc(CC(N)=O)cc3)c3ccccc23)cc1S(=O)(=O)NCC1CCCO1 (stereo not given)	6.25
CCC[C@@H]([C@@H](CC1CCCCC1)C(=O)N[C@@H](CCCCNS(C)(=O)=O)C(=O)Nc1nccs1)N(O)C=O	1.61
CC=Cc1cc(Cc2c[nH]c(=N)[nH]c2=N)cc(CCC)c1OC	10.8
O=C(c1cccs1)N1CCN(c2ccc([N+](=O)[O-])c(NC3CC3)c2)CC1	1.35
COC(=O)c1cc(C(O)CNC(C)CCc2cccc(F)c2)ccc1O (stereo not given)	2.72
CC(C)(C)c1ccc(S(=O)(=O)Nc2ccccc2Cn2nc(N3CCNCC3)ccc2=O)cc1	8.03
